The values below come from article PMC5540273 (PLoS ONE, 2017).

SMILES strings stand for the structures.

Among the test systems are DYRK1B; DYRK2; EGFR; EIF2AK1; EPHA1; EPHA2; EPHA3; EPHA4; EPHA5; EPHA6; EPHA7; EPHA8; EPHB1; EPHB2; EPHB3; EPHB4; EPHB6; ERBB2; ERBB3; ERBB4.
Common to all, as to conditions: concentration: 1 μM,replicates: in singlicate; n = 1
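Also: KINOMEscan kinase panel screen.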

For `Cc1ccc(CC(=O)N2CCc3cc(-c4cn(C)c5ncnc(N)c45)ccc32)cc1` [GSK2634758], the “%Inh” value in the test on DYRK1B came to 0%; in the test on DYRK2, 7%; in the test with EGFR it was 27%; in the test with EIF2AK1 it was 46%; in the test on EPHA1, 0%; in the test on EPHA2, 2%. In addition, the “%Inh” value in the test on EPHA3 was 0%; in the test on EPHA4, 0%; with EPHA5 it was 0%; with EPHA6, 0%; with EPHA7 it was 4%; in the test with EPHA8, 13%. Further, the “%Inh” value is on record as 7% with EPHB1; 0% with EPHB2; 0% in the test with EPHB3; 10% in the test with EPHB4; 53% in the test on EPHB6; 0% in the test with ERBB2. Also, the “%Inh” value stood at 10% with ERBB3 and 18% in the test on ERBB4.

Regarding `CCCC(=O)Nc1n[nH]c2ncccc12` [SB-601436], the “%Inh” value amounted to 0% in the test with DYRK1B; 2% with DYRK2; 11% in the test on EGFR; 0% with EIF2AK1; 8% in the test on EPHA1; 0% with EPHA2. In addition, the “%Inh” value came to 0% in the test with EPHA3; 14% in the test on EPHA4; 0% with EPHA5; 25% with EPHA6; 0% in the test with EPHA7; 0% with EPHA8. For the same compound, the “%Inh” value amounted to 0% in the test with EPHB1; 0% in the test on EPHB2; 12% with EPHB3; 16% in the test on EPHB4; 0% in the test on EPHB6; 0% in the test with ERBB2. Further, the “%Inh” value with ERBB3 and in the test on ERBB4 was 0% throughout.

Regarding `COc1cc2ncn(-c3cc(OCC4CCCCC4)c(C(N)=O)s3)c2cc1OC` [GSK204559], the “%Inh” value was determined as 11% in the test with DYRK1B; 33% in the test on DYRK2; 38% with EGFR; 1% with EIF2AK1; 3% in the test with EPHA1; 4% in the test with EPHA2. Moreover, the “%Inh” value in the test on EPHA3 was 14%; with EPHA4, 10%; in the test with EPHA5, 0%; in the test on EPHA6, 11%; with EPHA7, 17%; in the test on EPHA8 it was 29%. Besides, the “%Inh” value with EPHB1 is reported as 10%; in the test with EPHB2 it was 0%; in the test with EPHB3, 21%; in the test with EPHB4, 8%; in the test on EPHB6 it was 64%; in the test on ERBB2, 0%. Also, the “%Inh” value in the test with ERBB3 and in the test with ERBB4 was 0% throughout.

For the compound `COC(=O)Nc1nc2cc(Oc3ccc(NC(=O)Nc4cc(C(F)(F)F)ccc4Cl)cc3)ccc2[nH]1.Cl` [GW697465], the “%Inh” value in the test with DYRK1B is 0%; in the test with DYRK2, 0%; in the test on EGFR it was 42%; with EIF2AK1 it was 0%; in the test on EPHA1, 91%; in the test on EPHA2, 96.2%. Moreover, the “%Inh” value turned out to be 43% with EPHA3; 92% in the test with EPHA4; 37% with EPHA5; 93.7% in the test on EPHA6; 84% in the test with EPHA7; 99.7% with EPHA8. Also, the “%Inh” value turned out to be 62% in the test with EPHB1; 60% in the test with EPHB2; 10% in the test with EPHB3; 51% with EPHB4; 83% with EPHB6; 45% with ERBB2. The “%Inh” value in the test on ERBB3 was 25%; in the test with ERBB4, 37%.

As for `CN(c1ccc2c(c1)nc(NCc1ccc(F)cc1)n2C)c1ccnc(Nc2ccc(CS(C)(=O)=O)cc2)n1.Cl` [GW813244], the “%Inh” value with DYRK1B came out at 4%; in the test on DYRK2, 30%; in the test on EGFR, 18%; in the test on EIF2AK1 it was 0%; with EPHA1, 0%; with EPHA2 it was 12%. In addition, the “%Inh” value with EPHA3 is reported as 5%; with EPHA4, 20%; in the test with EPHA5, 0%; in the test with EPHA6 it was 23%; in the test on EPHA7 it was 0%; with EPHA8 it was 49%. Besides, the “%Inh” value is given as 9% in the test on EPHB1; 23% in the test on EPHB2; 5% in the test with EPHB3; 0% in the test on EPHB4; 78% with EPHB6; 17% in the test with ERBB2. Moreover, the “%Inh” value in the test with ERBB3 came to 0%; in the test with ERBB4, 19%.

In the case of `COc1cc(Nc2nccc(N3CCC(NC(=O)c4cccc(C#N)c4)C3)n2)cc(OC)c1OC` (centres unmarked) [GSK1379751], the “%Inh” value with DYRK1B stood at 15%; in the test with DYRK2, 0%; in the test with EGFR it was 29%; in the test on EIF2AK1, 0%; with EPHA1, 11%; in the test with EPHA2, 2%. The “%Inh” value amounted to 0% in the test with EPHA3; 4% in the test on EPHA4; 0% in the test with EPHA5; 0% in the test with EPHA6; 0% with EPHA7; 0% with EPHA8. Moreover, the “%Inh” value worked out at 4% in the test on EPHB1; 0% in the test with EPHB2; 8% with EPHB3; 19% in the test with EPHB4; 86% in the test on EPHB6; 41% in the test on ERBB2. Moreover, the “%Inh” value in the test with ERBB3 was determined as 16%; in the test with ERBB4, 31%.

Regarding `Cn1ccc2ncnc(Oc3ccc(NC(=O)Nc4cc(C(C)(C)C)on4)c(Cl)c3)c21`, the “%Inh” value in the test with DYRK1B is listed as 39%; in the test with DYRK2, 23%; in the test with EGFR, 50%; in the test on EIF2AK1 it was 3%; with EPHA1 it was 71%; in the test on EPHA2 it was 85%. In addition, the “%Inh” value came to 93.4% in the test with EPHA3; 68% in the test on EPHA4; 58% with EPHA5; 99.6% in the test on EPHA6; 90% in the test on EPHA7; 98.9% in the test on EPHA8. Further, the “%Inh” value was 65% with EPHB1; 78% in the test on EPHB2; 40% in the test with EPHB3; 35% in the test with EPHB4; 64% in the test with EPHB6; 81% in the test with ERBB2. For the same compound, the “%Inh” value in the test with ERBB3 amounted to 5%; in the test on ERBB4, 0%.

On to `O=C(NOCC1CC1)c1cc(Br)c(F)c(F)c1Nc1ccc(I)cc1Cl`, for which the “%Inh” value in the test with DYRK1B is listed as 17%; with DYRK2 it was 0%; in the test with EGFR, 0%; in the test with EIF2AK1 it was 0%; in the test on EPHA1, 0%; in the test on EPHA2 it was 0%. Besides, the “%Inh” value in the test with EPHA3, with EPHA4, in the test with EPHA5, in the test with EPHA6, in the test on EPHA7 and in the test with EPHA8 was 0% throughout. The “%Inh” value was 5% in the test with EPHB1; 5% in the test on EPHB2; 0% with EPHB3; 0% with EPHB4; 0% in the test with EPHB6; 44% with ERBB2. In addition, the “%Inh” value in the test on ERBB3 and in the test on ERBB4 was 0% in each case.

Turning to `COc1cccc(C2=C(Nc3cccc(Cl)c3)C(=O)NC2=O)c1` [SB-341556], the “%Inh” value with DYRK1B worked out at 0%; with DYRK2 it was 2%; in the test on EGFR, 25%; in the test on EIF2AK1 it was 9%; with EPHA1 it was 18%; in the test on EPHA2, 19%. The “%Inh” value in the test with EPHA3 is given as 0%; with EPHA4, 23%; with EPHA5, 0%; in the test with EPHA6, 13%; in the test on EPHA7, 7%; in the test with EPHA8, 20%. Moreover, the “%Inh” value with EPHB1 is reported as 0%; in the test with EPHB2 it was 0%; in the test on EPHB3, 17%; in the test with EPHB4 it was 4%; in the test with EPHB6, 29%; in the test with ERBB2, 0%. Moreover, the “%Inh” value in the test with ERBB3 and in the test on ERBB4 was 0% throughout.

Regarding `Cc1cccc(-c2nc(Nc3ccncc3)c3sccc3n2)n1` [GW869641], the “%Inh” value was 9% in the test with DYRK1B; 35% with DYRK2; 16% in the test on EGFR; 17% in the test on EIF2AK1; 0% in the test with EPHA1; 0% in the test with EPHA2. Besides, the “%Inh” value with EPHA3 is recorded as 26%; in the test with EPHA4, 8%; in the test on EPHA5, 23%; with EPHA6 it was 16%; in the test on EPHA7 it was 6%; in the test with EPHA8, 2%. For the same compound, the “%Inh” value with EPHB1 amounted to 15%; in the test with EPHB2, 6%; in the test on EPHB3, 16%; in the test on EPHB4 it was 0%; with EPHB6, 30%; in the test on ERBB2, 29%. In addition, the entries for the “%Inh” value with ERBB3 and with ERBB4 were 29% and 13%, respectively.
